Laboratory results reported in PubChem BioAssay (NCI).
This is part of a sample that, as a whole, favours compounds with a hit. Of some 83,000 tested, about 20% had one in any assay.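 Negative percent growth values reflect cell death: -40 means 40% of the cells present at the start died, and -100 means all died.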 Active and inactive are the calls of the source. The calls were made as follows: active = growth percent below 10; inactive = the rest.

Each compound was assayed on UO-31 renal (assay: NCI-60 one-dose screen, 48 h (100 = growth as untreated, 0 = no growth, -100 = all killed)). Details: 10 µM.

SMILES	growth
Clc1ccc(/C=C2\CCCC3C2=Nc2ccccc2NC3c2ccc(Cl)cc2)cc1 (stereo not given)	70.7% (inactive)
CCC(c1ccc(OC)cc1)C(CC)c1ccc(O)c(CN2CCN(C)CC2)c1 (stereo not given)	37.3% (inactive)
CC[C@@H](C(=O)[C@H](C)[C@H](O)[C@@H](C)[C@H]1O[C@H]([C@@H](CC)C(=O)N(CC)CC)CC[C@H]1C)C1O[C@]2(C=C[C@@H](O)[C@]3(CC[C@@](C)([C@H]4CC[C@](O)(CC)[C@H](C)O4)O3)O2)[C@H](C)C[C@@H]1C (stereo not given in full)	-5.88% (active)
c1ccc(/C(=N\Nc2ccc3ccccc3n2)c2ccccn2)cc1	13.7% (inactive)
O=C(NCCCNS(=O)(=O)c1ccc(Cl)cc1)Nc1ccc(-n2cc(-c3ccncc3)c(-c3ccc(Cl)c(O)c3)n2)cc1	40.9% (inactive)
Nc1ncnc2c1ncn2C1(CO)OCC(O)C(O)C1O (stereo not given)	87.9% (inactive)
CN(C)CCOc1ccc(-c2nc3sccn3c2-c2ccnc(S(C)(=O)=O)n2)cc1	97.1% (inactive)
CC[C@H]1OC(=O)[C@H](C)[C@@H](O[C@H]2C[C@@](C)(OC)[C@@H](O)[C@H](C)O2)[C@H](C)[C@@H](O[C@@H]2O[C@H](C)C[C@H](N(C)C)[C@H]2O)[C@](C)(OC)C/C(C)=C2/O[C@@]1(C)C=C2C	50.5% (inactive)
COc1cc(/C=C2\CCCC3=C2NC(N)=NC3c2cc(OC)c(OC)c(OC)c2)cc(OC)c1OC (stereo not given)	34.3% (inactive)
O=[N+]([O-])c1cccc(/C=N/NC(=S)NC23CC4CC(CC(C4)C2)C3)c1	89.9% (inactive)
CNC(=O)c1cc(Oc2ccc3c(c2)sc2nc(-c4ccc(N)cc4)cn23)ccn1	43.8% (inactive)
COc1ccc2c(c1)OC(N)=C(C#N)C2c1cc(OC)c(OC)c(OC)c1 (stereo not given)	47.2% (inactive)
S=C(NCc1ccccc1)NCc1ccccc1	87.1% (inactive)
CC(=O)OC1C=CC(OC(C)=O)O1 (stereo not given)	59.4% (inactive)
Cc1ccc(Cl)cc1NC(=O)CCl	91.3% (inactive)
CCC(C)[C@H](NC(C)=O)C(=O)N[C@@H](CCCNC(=N)N)C(=O)N[C@@H](CCCCN)C(=O)N[C@@H](CC1CCC(O)CC1)C(=O)NC(C(=O)N[C@@H](CCSC)C(=O)N[C@@H](CCCNC(=N)N)C(=O)N[C@@]1(C)CCC/C=C\CCC[C@@](C)(C(=O)NC(C(=O)N[C@@H](CCC(=O)O)C(=O)N[C@@H](CC(C)C)C(=O)N[C@H](C(=O)N[C@@H](CCC(=O)O)C(N)=O)C(C)C)[C@@H](C)O)NC(=O)[C@H](CCC(N)=O)NC(=O)[C@H](CC(C)C)NC(=O)[C@H](CC(C)C)NC1=O)[C@@H](C)O (stereo not given in full)	106% (inactive)
COc1cc2cc(Oc3ccc(NC(=O)c4cccc(C(F)(F)F)c4)cc3)c(C)nc2cc1OC	22.8% (inactive)
COC(=O)C1(O)NC(=C(C#N)C#N)C(C#N)=C1C(=O)c1ccc(OC)c(OC)c1 (stereo not given)	86.7% (inactive)
COc1ccc(-c2onc(N)c2-c2cc(OC)c3c(c2)OCO3)cc1	55.2% (inactive)
NC(N)=N/N=C(\c1ccccc1)C(O)c1ccccc1 (stereo not given)	81.1% (inactive)

SMILES	growth
COc1cc2cc(Oc3ccc(NC(=O)c4ccccc4)cc3)c(C)nc2cc1OC	81.4% (inactive)
CS(=O)(=O)c1nccc(-c2c(-c3cccc(OCc4ccc(F)cc4)c3)nc3sccn23)n1	-24.1% (active)
CCOC(=O)c1cc(C(=O)c2ccc(F)cc2F)n2ccccc12	72.3% (inactive)
O=C(N/N=C/c1ccc(Cl)cc1)c1ccccc1Nc1cccc(C(F)(F)F)c1	40.8% (inactive)
CC(C)(C)OC(=O)N1CCc2c(sc3ncnc(N/N=C/c4ccccc4Br)c23)C1	32.7% (inactive)
CC(C)N(CCOc1ccc(-c2nc3sccn3c2-c2ccnc(S(C)(=O)=O)n2)cc1)C(C)C	70% (inactive)
CN(C)CCCOc1ccc(NC2=C(Cl)C(=O)C(Nc3ccc(OCCCN(C)C)cc3)=C(Cl)C2=O)cc1	-99% (active)
COc1cccc(C2C(C#N)=C(N)Oc3cc(N)ccc32)c1 (stereo not given)	49.7% (inactive)
Cc1ccc(NCCN(C)CC(C)O)c2c(=O)c3ccccc3sc12 (stereo not given)	41.5% (inactive)
CCCCN(CCCC)C(=O)[C@H](CC)[C@@H]1CC[C@@H](C)[C@@H]([C@H](C)[C@@H](O)[C@@H](C)C(=O)[C@H](CC)C2O[C@]3(C=C[C@@H](O)[C@]4(CC[C@@](C)([C@H]5CC[C@](O)(CC)[C@H](C)O5)O4)O3)[C@H](C)C[C@@H]2C)O1 (stereo not given in full)	-11.7% (active)
CC(C)N(CCOc1cccc(-c2nc3sccn3c2-c2ccnc(S(C)(=O)=O)n2)c1)C(C)C	89.8% (inactive)
NC(=O)c1cccc(-n2ccc3cc(NC(=O)Nc4ccc(Cl)c(C(F)(F)F)c4)ccc32)n1	77.3% (inactive)
COc1cccc(-c2nc3sccn3c2-c2cccc(S(C)(=O)=O)c2)c1	73.1% (inactive)
COc1ccc(Cl)cc1Nc1nc(C(F)(F)F)ccc1C(=O)N/N=C/c1ccc(Cl)cc1	18.8% (inactive)
CCOc1ccccc1/C=N\N=C\c1ccccc1O	52% (inactive)
CN(C)c1ccc(/C=N/NC(=O)c2ccccc2Nc2cccc(C(F)(F)F)c2)cc1	77.2% (inactive)
COc1cc2cc(Oc3ccc(NC(=O)Nc4cccc(C(F)(F)F)c4)cc3)c(C)nc2cc1OC	11.3% (inactive)
O=C(Nc1cc(Cl)cc2c1-c1ccc(Cl)cc1C2O)C(Cl)Cl (stereo not given)	74% (inactive)
C/C(=N\O)c1ccc(NC(=O)CSc2nnc(-c3ccccc3)n2-c2ccccc2)cc1	76.2% (inactive)
CCN(CC)CCCOc1cccc2c1C(=O)c1cccc(OCCCN(CC)CC)c1C2=O	16% (inactive)
